Several values for one entry are separate records, joined by “and”; a condition that tells them apart may be missing. Equal values may be shown once. About 4,000 (25%) of roughly 16,000 compounds were called active. Another 26% or so got no clear call; they are omitted. Calls come from the whole dose curve; as a rule, active = well fitted curve in the direction sought with a large enough effect; inconclusive = small, poorly fitted or top-dose-only effect, or effect the other way; inactive = no such curve, though single readings can be large or run the other way. Not all results are given here. Where a structure was tested more than once in an assay, its records may differ in their call.
Each molecule was assayed against Cytochrome P450 2C9 (Homo sapiens) (UniProt P11712) (assay: Cytochrome panel assay with activity outcomes). Conditions: recombinant CYP, pro-luciferin dealkylation, luminescence, p450-cyp2c9; series mostly up to 57.1 µM; activity, negative = inhibition: at the top concentration.
Sequence of Cytochrome P450 2C9 (Homo sapiens) (P11712 whole entry, looked up): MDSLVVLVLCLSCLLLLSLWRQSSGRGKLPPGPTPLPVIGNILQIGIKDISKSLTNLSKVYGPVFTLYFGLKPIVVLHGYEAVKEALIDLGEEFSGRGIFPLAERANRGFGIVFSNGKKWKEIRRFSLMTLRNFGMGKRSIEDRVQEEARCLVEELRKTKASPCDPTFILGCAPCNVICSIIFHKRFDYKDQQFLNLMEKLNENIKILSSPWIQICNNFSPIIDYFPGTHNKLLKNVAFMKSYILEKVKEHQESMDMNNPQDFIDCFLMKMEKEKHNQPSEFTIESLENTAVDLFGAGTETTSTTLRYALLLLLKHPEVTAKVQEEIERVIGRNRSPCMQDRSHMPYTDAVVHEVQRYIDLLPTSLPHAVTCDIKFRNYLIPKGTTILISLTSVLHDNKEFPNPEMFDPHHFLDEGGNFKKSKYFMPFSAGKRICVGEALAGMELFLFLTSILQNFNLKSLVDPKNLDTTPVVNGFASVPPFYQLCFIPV
For O=S(=O)(NCc1cc(-c2ccc(Cl)cc2)no1)c1ccc(Cl)cc1, the AC50 was 3.98 µM (active).
In the case of NS(=O)(=O)c1ccc(N=Nc2c(O)c(C(=O)O)cc3ccccc23)cc1, the activity, negative = inhibition is reported as -28.9% [at 11.4 µM] (inactive).
O=C(c1cc(-c2ccc(Cl)cc2Cl)on1)N1CCN(C(=O)c2ccco2)CC1 was tested, and the AC50 was 7.08 µM (active).
COCCNc1ncnc2ccc(-c3cccc(OC)c3)cc12 was tested, and the “activity, negative = inhibition” value was 26.2% [at 2.29 µM] (inactive).
CNCCC=C1c2ccccc2C=Cc2ccccc21 was tested, and the activity, negative = inhibition was 15.2% [at 25.6 µM] (inactive).
In the case of Oc1cc(O)c2c(c1)O[C@H](c1ccc(O)c(O)c1)[C@@H](O)[C@@H]2c1c(O)cc(O)c2c1O[C@@H](c1ccc(O)c(O)c1)[C@H](O)C2, the activity, negative = inhibition is reported as -22.1% [at 11.4 µM] (inactive).
With C=CCNCCOCCOc1ccc(C)cc1[N+](=O)[O-] the “activity, negative = inhibition” value was -25.4% (inactive).
For CN(C)c1ccnc(Oc2ccc(Cl)cc2)c1C#N, the AC50 was 20 µM (active).
With Cc1ccc(S(=O)(=O)ON=C2CCN(S(=O)(=O)c3ccccc3)CC2)cc1 the “activity, negative = inhibition” value was -4.35% (inactive).
O=[N+]([O-])c1ccc(CSc2ncnc3c2ncn3[C@@H]2O[C@@H](CO)[C@@H](O)[C@H]2O)cc1 was tested, and the “activity, negative = inhibition” value was 5.51% (inactive).
With O=S(=O)(O)[C@@H](CO)c1ccccc1 (tested in a mixture with another compound) the activity, negative = inhibition was -2.54% [at 11.4 µM] (inactive).
For Fc1ccc(C2CC(c3ccco3)=NN2c2ccccc2)cc1 (stereo unspecified), the AC50 was 1.41 µM (active).
With C[C@@H]1CCc2cc(F)cc3c(=O)c(C(=O)O)cn1c23 the activity, negative = inhibition was 17.9% [at 25.6 µM] (inactive).
With CN(C)c1ncc2nc(-c3ccc(F)cc3)c(=O)n(Cc3cccs3)c2n1 the “activity, negative = inhibition” value was -2.96% (inactive).
With O=C(/C=C/c1ccc(Br)cc1)NC1CCCCCC1 the “activity, negative = inhibition” value was 10.2% (inactive).
In the case of CCOC(=O)N1CCN(C(=O)C(CC)n2nc(C)c3sc4ccccc4c3c2=O)CC1 (stereo unspecified), the AC50 is reported as 3.16 µM (active).
For COC(=O)N1CCC2(CCCN(C(c3ccccc3)c3ccccc3)C2)CC1, the AC50 was 31.6 µM (active).
With O=C(Nc1ccc2oc(=O)c(C(=O)O)cc2c1)Oc1ccccc1 the activity, negative = inhibition was -10.6% [at 11.4 µM] (inactive).
CN(Cc1ccco1)c1nc(-c2ccoc2)nc2ccccc12 was tested, and the activity, negative = inhibition was -3.83% [at 2.29 µM] (inactive).
In the case of O=c1c(-c2ccc(Cl)cc2)nc2cnc(N3CCNCC3)nc2n1Cc1ccc(F)cc1, the AC50 is reported as 25.1 µM (active).
For CN(C)c1ccnc(-c2ccccc2C(F)(F)F)n1, the activity, negative = inhibition was 10.1% [at 2.29 µM] (inactive).
With Nc1ccc(N=Nc2c(S(=O)(=O)O)cc3ccccc3c2S(=O)(=O)O)cc1 the “activity, negative = inhibition” value was 8.14% [at 11.4 µM] (inactive).
In the case of CCCNC(=O)OC[C@@H]1O[C@H](CCO/N=C\c2ccc(C(=O)N3[C@H](c4ccc(C)cc4)[C@@H](C)CC[C@H]3C(=O)OC)cc2)C=C[C@@H]1Oc1ccc(OC)cc1, the AC50 is reported as 3.98 µM (active).
With C[C@H]1COC(=O)[C@H]2CCCN2C(=O)[C@@H](C)COC(=O)[C@H](Cc2ccccc2)NC1=O the activity, negative = inhibition was 13.4% [at 11.4 µM] (inactive).
In the case of COc1ccccc1CC(=O)Nc1cc2oc3ccccc3c2cc1OC, the AC50 is reported as 3.98 µM (active).
Cc1cc(N)n(-c2ccccc2)n1 was tested, and the “activity, negative = inhibition” value was 1.19% (inactive).
For Cc1ccccc1-c1cc(N(C)C)ncn1, the activity, negative = inhibition was 9.36% [at 2.29 µM] (inactive).
In the case of COCC(=O)N1CCC2(CC1)CCN(C(c1ccccc1)c1ccccc1)CC2, the “activity, negative = inhibition” value is reported as 2.97% (inactive).
With CS(=O)(=O)N1CCC[C@@]2(CCN(C(=O)Nc3cccc(C#N)c3)C2)C1 the AC50 was “inactive”.
With CC(C)(C)CNCCO the activity, negative = inhibition was 3.65% [at 11.4 µM] (inactive).
Cc1ccc(-[n+]2cc(=O)o[nH]2)cc1 was tested, and the activity, negative = inhibition was 2.87% [at 11.4 µM] (inactive).
CCn1c2ccc(Cl)cc2c2nc3ccccc3nc21 was tested, and the AC50 was 10 µM (active).
For CCNc1ncc2ncc(=O)n(C[C@H]3CCCO3)c2n1, the “activity, negative = inhibition” value was 29.3% (inactive).
In the case of O=C(O)CCSCc1ccccc1, the activity, negative = inhibition is reported as 24.2% [at 11.4 µM] (inactive).
O=C(O)/C(=C/c1c(C(=O)O)[nH]c2cc(Cl)cc(Cl)c12)c1ccccc1 was tested, and the “activity, negative = inhibition” value was -24.4% (inactive).
With OCCN1CCN(C(=S)c2ccc(Br)cc2)CC1 the AC50 was “inactive”.
With CC(C)Oc1ccc(CSC(=N)N)cc1 the “activity, negative = inhibition” value was 11.2% (inactive).
With Cc1ccccc1CS(=O)(=O)Cc1ccc(C(=O)NCc2cccnc2)o1 the AC50 was 5.01 µM (active).
In the case of CCCCCCN(CCCCCC)C(=O)Cc1c(-c2ccc(Cl)cc2)[nH]c2ccc(Cl)cc12, the “activity, negative = inhibition” value is reported as -16.9% (inactive).
In the case of COC(=O)c1cc(/C=C/c2ccccc2)on1, the “activity, negative = inhibition” value is reported as -25.8% (inactive).
In the case of CCOC(=O)c1c(-c2ccc(C)o2)csc1NC(=S)NC(=O)N(C)C, the AC50 is reported as 10 µM (active).
In the case of NCCCCCCCCCCN, the “activity, negative = inhibition” value is reported as 3.55% (inactive).
c1ccc(-c2nc(CSc3n[nH]c(-c4cccs4)n3)cs2)cc1 was tested, and the AC50 was 20 µM (active).
In the case of Cc1ccc(OC(=O)c2ccc(N3CCOCC3)c([N+](=O)[O-])c2)cc1, the AC50 is reported as 14.1 µM (active).
For CSc1nc2n(n1)C(c1cc(Br)ccc1F)C(C(=O)N(C)C)=C(C)N2 (stereo unspecified), the AC50 was 22.4 µM (active).
In the case of COc1ccccc1N1CCN(CCCNc2cc(=O)n(C)c(=O)n2C)CC1, the AC50 is reported as “inactive and 12.6 µM (active)”.
With Cc1cccc(NC(=O)C2(c3ccc([N+](=O)[O-])cc3)CCCC2)c1 the AC50 was 20 µM (active).
With CN(C)C(=O)c1ccc(-c2cc(NCc3ccccc3)ncn2)cc1 the activity, negative = inhibition was 6.12% [at 2.29 µM] (inactive).
For CC(C)CC(C(=O)NCC1CCCO1)N(C(=O)Cn1nnc(-c2ccc(F)cc2)n1)c1cccc(C(F)(F)F)c1 (stereo unspecified), the AC50 was 7.94 µM (active).
With O=C(Nc1nnc(SCc2ccc(Cl)cc2)s1)c1ccco1 the AC50 was 0.562 µM (active).
O=C(Nc1ccc2c(c1)OCCO2)c1cccc2nc3ccccc3nc12 was tested, and the AC50 was 12.6 µM (active).
With COC(=O)N1CCC2(CC1)CN(C(=O)Nc1ccccc1)C2 the “activity, negative = inhibition” value was 18.3% (inactive).
For COc1ccc(OC)c2[nH]c(=O)c(CCNS(=O)(=O)c3ccc(C)cc3)cc12, the AC50 was 3.55 µM (active).
With COc1ccc(O[C@H]2C=C[C@@H](c3ccccc3)O[C@@H]2CO/N=C(\C)CCN2CCc3nc(-c4ccccc4)c(-c4ccccc4)cc3C2)cc1 the activity, negative = inhibition was -13.6% [at 11.4 µM] (inactive).
With COc1ccc(-n2c(=O)cnc3cnc(N(C)C)nc32)cc1 the “activity, negative = inhibition” value was -5.06% (inactive).
With O=C(O)CONC(=O)c1cc(OCC(F)(F)F)ccc1OCC(F)(F)F the “activity, negative = inhibition” value was 4.3% (inactive).
With CC(C)=NNc1ncnc2nc[nH]c12 the activity, negative = inhibition was -11.9% [at 11.4 µM] (inactive).
For CC(C)c1ccc(/C=C2\C=C(c3ccc4ccccc4c3)OC2=O)cc1, the activity, negative = inhibition was -10% [at 11.4 µM] (inactive).
In the case of O=[N+]([O-])c1ccc2nc(-c3ccccc3)n(OCc3ccc(Cl)cc3)c2c1, the AC50 is reported as 4.47 µM (active).
In the case of Cn1c(=O)n(-c2cccc(Cl)c2)c(=O)c2c3c(sc21)COC(C)(C)C3, the AC50 is reported as 15.8 µM (active).
For CC1CCN(C(=O)CN(C)S(=O)(=O)c2cccc3nsnc23)CC1, the “activity, negative = inhibition” value was -12.1% (inactive).

From PubChem BioAssay AID1851 (National Center for Advancing Translational Sciences (NCATS), 2009)
% is set by controls: 0 for no effect and ±100 for the full control effect.
